Results as given in ChEMBL document CHEMBL1157539, “Thousands of chemical starting points for antimalarial lead identification” (Nature, 2010).

Test system: Plasmodium falciparum
Experiment: GSK_TCMDC: Inhibition of Plasmodium falciparum Dd2 in whole red blood cells, using parasite LDH activity as an index of growth. Test compounds present at 2uM
Assay type: functional

Question: Which Inhibition does the source give for `Cc1nnsc1C(=O)Nc1ccc(-c2cccc(-c3nc4cccc(C)c4[nH]3)c2)cc1` here?
Answer: 47%

Question: `CS(=O)(=O)Nc1ccc(OCCCCCCOc2ccc(NS(C)(=O)=O)cc2)cc1` was tested. Which Inhibition did it give?
Answer: 82%

Question: For `CCc1ccc(NC(=O)c2ccc(CN3CCCN(Cc4cccc(Cl)c4)CC3)cc2)cc1.O=C(O)C(F)(F)F`, which Inhibition is on record?
Answer: 2%

Question: `CC(Cc1ccc(CNC(=O)NCc2ccc(CC(C)NCCc3cccc(Cl)c3)cc2)cc1)NCCc1cccc(Cl)c1` (stereo not drawn) was tested. Which Inhibition did it give?
Answer: 44%

Question: `CCc1cc([C@H]2O[C@@H](n3cnc4c(NCC(c5ccccc5)c5ccccc5)nc(NCCNc5ccccn5)nc43)[C@H](O)[C@@H]2O)on1.O=CO` was tested. Which Inhibition did it give?
Answer: 32%

Question: How did the Inhibition turn out when `CC=CC1CCNC(C(O)c2ccnc3ccc(OC)cc23)C1` (stereo not drawn) was run?
Answer: 1%

Question: How did the Inhibition turn out when `Cc1n[nH]c2ccc(-c3cc(OC[C@@H](N)Cc4ccccc4)cnc3-c3ccccc3OCc3cccc(F)c3)cc12.O=C(O)C(F)(F)F` was run?
Answer: 91%

Question: With `CC(=O)N1Cc2ccccc2C1=O` as the compound, how does the Inhibition read?
Answer: 0%

Question: With `COCCCNc1sc(S(=O)(=O)c2ccccc2)nc1S(=O)(=O)c1ccc(Cl)cc1` as the compound, how does the Inhibition read?
Answer: 87%

Question: `CC(C)C[C@H](NC(=O)c1cc(-c2ccc(F)cc2)no1)C(=O)O.CC(C)C[C@H](NC(=O)c1conc1-c1ccc(F)cc1)C(=O)O` was tested. Which Inhibition did it give?
Answer: 4%

Question: `CCC(C)OC(=O)C1=C(C)NC2=C(C(=O)CC(c3ccc(OC)c(OC)c3)C2)C1c1cccc(O)c1` (stereo not drawn) was tested. Which Inhibition did it give?
Answer: 98%

Question: For `O=C(NCCN1CCCC1)c1cccc(-c2ccc(-c3nc4cc(F)ccc4[nH]3)cc2)c1`, which Inhibition is on record?
Answer: 85%

Question: How did the Inhibition turn out when `Cc1ccc(C)c2sc(N(CCCn3ccnc3)C(=O)c3ccco3)nc12.Cl` was run?
Answer: 63%

Question: Which Inhibition does the source give for `Cc1cc(-c2ccc(CNCc3ccsc3)cc2)ccc1S(=O)(=O)NCCN1CCCC1.O=C(O)C(F)(F)F` here?
Answer: 49%

Question: For `Cl.Cn1ccc(-c2cccc(Nc3ccnc4cc(-c5nccs5)ccc34)c2)n1`, which Inhibition is on record?
Answer: 94%

Question: `Oc1cc(-c2cccc(C(F)(F)F)c2)nc(Nc2ccc(Cl)c(Cl)c2)n1` was tested. Which Inhibition did it give?
Answer: 97%

Question: How did the Inhibition turn out when `CC(=O)Nc1cccc(C(=O)Nc2cccc(-c3ccc(-c4nc5cc(F)ccc5[nH]4)cc3)c2)c1` was run?
Answer: 9%

Question: How did the Inhibition turn out when `Cl.c1ccc(-c2cc(NCCCCCCCCNc3cc(-c4ccccc4)nc4ccccc34)c3ccccc3n2)cc1` was run?
Answer: 72%

Test system: HepG2
Experiment: GSK_TCMDC: Percent inhibition of human HepG2 cell line. Test compounds present at 10uM.
Assay type: functional

Question: Which Inhibition does the source give for `CCCc1cc(OC)c(CC2c3cc(O)c(C)cc3CCN2C)cc1OC.Cl` (stereo not drawn) here?
Answer: 32%

Question: For `Cc1cc(C)c(O)c(-c2cc(C(=O)Nc3ccc(S(=O)(=O)N4CC(C)OC(C)C4)cc3)[nH]n2)c1` (stereo not drawn), which Inhibition is on record?
Answer: 31%

Question: How did the Inhibition turn out when `CC(=O)c1sc(Cc2nc3ccccc3s2)nc1C` was run?
Answer: 0%

Question: For `Cc1ccc2c(=O)cc(CCc3cccc(F)c3F)n(CC(=O)N(Cc3ccc(-c4ccc(C(F)(F)F)cc4)cc3)C3CCN(C)CC3)c2n1.O=C(O)C(O)C(O)C(=O)O`, which Inhibition is on record?
Answer: 49%

Question: For `CC(C)c1ccc(CN2CCC(CNC(=O)c3cc(-c4cccc(C(F)(F)F)c4)cs3)C2)cc1.O=C(O)C(F)(F)F` (stereo not drawn), which Inhibition is on record?
Answer: 36%

Question: With `Nc1nccc2ccc(-c3ccnc(NCc4cccnc4)n3)cc12` as the compound, how does the Inhibition read?
Answer: 11%

Question: For `CS(=O)(=O)N(c1ccc(F)cc1)c1cc(C(=O)N[C@@H](Cc2ccccc2)[C@H](O)CNCc2cccc(C(F)(F)F)c2)cc(N2CCCC2=O)c1.O=CO`, which Inhibition is on record?
Answer: 0%

Question: Which Inhibition does the source give for `COc1ccc2nccc([C@@H](O)CN3CCC(NC(=O)C(c4ccccc4C)N4CCC(Cc5ccccc5)CC4)CC3)c2c1` (stereo partly drawn) here?
Answer: 10%

Question: How did the Inhibition turn out when `O=S(=O)(Nc1ccc(CCN2CCC(N3CCCCC3)CC2)cc1)c1ccc(Cl)cc1` was run?
Answer: 23%

Question: Which Inhibition does the source give for `CNc1ccc(CNCc2cccc(-c3ccc(-c4nc5cc(C(F)(F)F)ccc5[nH]4)cc3)c2)cc1.O=C(O)C(F)(F)F` here?
Answer: 21%

Question: `O=C(Nc1cccc(-c2ccc(-c3nc4cc(F)ccc4[nH]3)s2)c1)c1ccncc1` was tested. Which Inhibition did it give?
Answer: 74%

Question: For `Cc1cc2nc(-c3ccc(/C=C/C(=O)NCCCc4ccccc4)cc3)[nH]c2cc1C`, which Inhibition is on record?
Answer: 15%

Question: Which Inhibition does the source give for `CCOc1c(CNCCCNc2nc3ccccc3[nH]2)cc(Br)cc1OC.Cl` here?
Answer: 29%

Question: Which Inhibition does the source give for `O=C(Nc1cccc(-c2cc(-c3c(Cl)cccc3Cl)no2)c1)c1cncc(-c2cccs2)c1` here?
Answer: 0%

Question: With `Cc1cc(N)c2cc(NC(=O)CCC(=O)Nc3ccc4nc(C)cc(N)c4c3)ccc2n1` as the compound, how does the Inhibition read?
Answer: 0%

Question: With `CCOc1ccc(-c2nc(NC(=O)COc3ccc(OC)cc3)sc2C)cc1` as the compound, how does the Inhibition read?
Answer: 0%

Question: For `COc1cccc(-c2ccc3c(-c4cccc(NC(C)=O)c4)cnc(N)c3c2)c1.O=CO`, which Inhibition is on record?
Answer: 71%

Question: For `CC(C)NCc1ccc(-c2ccc(-c3nc4cc(F)ccc4[nH]3)cc2)cc1.O=C(O)C(F)(F)F`, which Inhibition is on record?
Answer: 14%

Question: How did the Inhibition turn out when `COc1ccc(S(=O)(=O)NCCC2CCN(CCCCCNC(=O)C=Cc3ccc(Cl)c(Cl)c3)CC2)cc1` was run?
Answer: 36%

Question: With `O=C(NCCCN1CCOCC1)c1cccc(Nc2nccc(Nc3ccc(Oc4ccccc4)cc3)n2)c1` as the compound, how does the Inhibition read?
Answer: 34%

Question: Which Inhibition does the source give for `CCCNC(=O)Nc1cc2cc(-c3ccc(CN4CCCC4)cc3)ccc2n2c(C)nnc12` here?
Answer: 67%

Question: `CCNc1cc(C)nc(Nc2ccc(NS(=O)(=O)c3ccccc3)cc2)n1` was tested. Which Inhibition did it give?
Answer: 41%

Question: Which Inhibition does the source give for `Cc1nnsc1C(=O)Nc1ccc(-c2cccc(-c3nc4cccc(C)c4[nH]3)c2)cc1` here?
Answer: 23%

Question: `CS(=O)(=O)Nc1ccc(OCCCCCCOc2ccc(NS(C)(=O)=O)cc2)cc1` was tested. Which Inhibition did it give?
Answer: 3%

Question: Which Inhibition does the source give for `CCc1ccc(NC(=O)c2ccc(CN3CCCN(Cc4cccc(Cl)c4)CC3)cc2)cc1.O=C(O)C(F)(F)F` here?
Answer: 50%

Question: Which Inhibition does the source give for `CC(Cc1ccc(CNC(=O)NCc2ccc(CC(C)NCCc3cccc(Cl)c3)cc2)cc1)NCCc1cccc(Cl)c1` (stereo not drawn) here?
Answer: 100%

Question: With `CCc1cc([C@H]2O[C@@H](n3cnc4c(NCC(c5ccccc5)c5ccccc5)nc(NCCNc5ccccn5)nc43)[C@H](O)[C@@H]2O)on1.O=CO` as the compound, how does the Inhibition read?
Answer: 14%

Question: `CC=CC1CCNC(C(O)c2ccnc3ccc(OC)cc23)C1` (stereo not drawn) was tested. Which Inhibition did it give?
Answer: 0%

Question: How did the Inhibition turn out when `Cc1n[nH]c2ccc(-c3cc(OC[C@@H](N)Cc4ccccc4)cnc3-c3ccccc3OCc3cccc(F)c3)cc12.O=C(O)C(F)(F)F` was run?
Answer: 55%

Question: How did the Inhibition turn out when `CC(=O)N1Cc2ccccc2C1=O` was run?
Answer: 10%

Question: Which Inhibition does the source give for `COCCCNc1sc(S(=O)(=O)c2ccccc2)nc1S(=O)(=O)c1ccc(Cl)cc1` here?
Answer: 0%

Question: With `CC(C)C[C@H](NC(=O)c1cc(-c2ccc(F)cc2)no1)C(=O)O.CC(C)C[C@H](NC(=O)c1conc1-c1ccc(F)cc1)C(=O)O` as the compound, how does the Inhibition read?
Answer: 7%

Question: How did the Inhibition turn out when `CCC(C)OC(=O)C1=C(C)NC2=C(C(=O)CC(c3ccc(OC)c(OC)c3)C2)C1c1cccc(O)c1` (stereo not drawn) was run?
Answer: 0%

Question: For `O=C(NCCN1CCCC1)c1cccc(-c2ccc(-c3nc4cc(F)ccc4[nH]3)cc2)c1`, which Inhibition is on record?
Answer: 33%

Question: `Cc1ccc(C)c2sc(N(CCCn3ccnc3)C(=O)c3ccco3)nc12.Cl` was tested. Which Inhibition did it give?
Answer: 28%

Question: With `Cc1cc(-c2ccc(CNCc3ccsc3)cc2)ccc1S(=O)(=O)NCCN1CCCC1.O=C(O)C(F)(F)F` as the compound, how does the Inhibition read?
Answer: 57%

Question: Which Inhibition does the source give for `Cl.Cn1ccc(-c2cccc(Nc3ccnc4cc(-c5nccs5)ccc34)c2)n1` here?
Answer: 39%

Question: Which Inhibition does the source give for `Oc1cc(-c2cccc(C(F)(F)F)c2)nc(Nc2ccc(Cl)c(Cl)c2)n1` here?
Answer: 57%

Question: How did the Inhibition turn out when `CC(=O)Nc1cccc(C(=O)Nc2cccc(-c3ccc(-c4nc5cc(F)ccc5[nH]4)cc3)c2)c1` was run?
Answer: 60%

Question: For `Cl.c1ccc(-c2cc(NCCCCCCCCNc3cc(-c4ccccc4)nc4ccccc34)c3ccccc3n2)cc1`, which Inhibition is on record?
Answer: 36%
